This passage reports H1.0 immunofluorescence intensity and cell number results from the supplement of paper PMC7156485.

Settings in all cases: concentration: 10 µM; 24 h
The test system of test [1] is HCC1569. Put plainly: H1.0 immunofluorescence intensity relative to DMSO (% of DMSO); higher = stronger H1.0 induction. The essentials:
(§1)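 Cells were seeded at 800 per well in 384-well plates with RPMI containing 10% FBS; both HCC1569 and TDF lines were used. Compounds were added at 10 µM for 24 h at 37 °C, in triplicate, before fixation in 3.7% formaldehyde and staining with a rabbit anti-H1.0 antibody, an AlexaFluor 647 secondary and DAPI. H1.0 nuclear intensity or cell number is reported as percent of the plate control using the median of replicates, and HCC1569 values were smoothed for positional effects.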

Test [2] deals with TDF. The description is as above. The gist of the method:
as §1

Test [3] deals with HCC1569. Put plainly: cell number relative to DMSO (% of DMSO); higher = more cells (less growth inhibition / toxicity). The essentials: as §1
For test [4], the system named is TDF. The test is described as above. The essentials: as §1
In test [5] the test system is TDF. Put plainly: H1.0 immunofluorescence intensity relative to DMSO (% of DMSO); higher = stronger H1.0 induction, active = 120 or more. The gist of the method:
as §1

Test [6] deals with HCC1569. Put plainly: H1.0 immunofluorescence intensity relative to DMSO (% of DMSO); higher = stronger H1.0 induction, active = 140 or more. The essentials: as §1

SMILES strings stand for the structures. ± gives the standard deviation of the averaged measurements.
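Wherever H1.0 immunofluorescence intensity relative to DMSO is given: TDF is a line of transformed human dermal fibroblasts of mesenchymal origin.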
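Wherever cell number relative to DMSO is given: TDF denotes transformed human dermal fibroblasts of mesenchymal origin.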

Turning to `CC(=O)N[C@@H](CS)C(N)=O`, the H1.0 immunofluorescence intensity in test [1] is 103 (inactive); in test [2], 96.2 (inactive).

For `NC(=O)c1ccc2nc(-c3ccc(Oc4ccc(Cl)cc4)cc3)[nH]c2c1` [Chk2 Inhibitor II], the results for the cell number in test [3] and in test [4] were 97.4 and 100, respectively. The H1.0 immunofluorescence intensity in test [5] was 91.4 (inactive); in test [6], 132 (inactive).

For the compound `CN(C)c1cc2c(Nc3ccc4c(cnn4Cc4ccccc4)c3)ncnc2cn1`, the cell number in test [3] was 82.9; in test [4], 90.4. Also, the H1.0 immunofluorescence intensity in test [5] is 113 (inactive); in test [6] it was 118 (inactive).

Turning to `Cl.Cl.Cl.NCCCCNCCCN` [Spermidine trihydrochloride], the results for the cell number in test [3] and in test [4] were 99.7 and 97.2, respectively. Further, the H1.0 immunofluorescence intensity is 102 (inactive) in test [5] and 82 (inactive) in test [6].

Turning to `NC(=O)C(=O)[O-].[Na+]` [Sodium Oxamate], the values for the cell number in test [3] and in test [4] were 102 and 105, respectively. Further, the H1.0 immunofluorescence intensity in test [5] is 94 (inactive); in test [6], 93.5 (inactive).

Consider `NCC1CCC(C(=O)O)CC1` (stereo not drawn) [Tranexamic acid], for which the cell number in test [3] was determined as 99.5; in test [4] it was 104. In addition, the H1.0 immunofluorescence intensity in test [5] was 87.9 (inactive); in test [6], 111 (inactive).

Regarding `COc1cc2c(CCNC(C)=O)c[nH]c2cc1O` [6-Hydroxymelatonin], the cell number stood at 100 in test [3] and 110 in test [4]. For the same compound, the H1.0 immunofluorescence intensity in test [5] is 91.4 (inactive); in test [6], 94 (inactive).

On to `O=c1cc(-c2cccc3c2Sc2ccccc2S3)oc(N2CCOCC2)c1` [ATM Kinase Inhibitor], for which the cell number in test [3] worked out at 89.5; in test [4], 109. In addition, the H1.0 immunofluorescence intensity was 98.4 (inactive) in test [5] and 113 (inactive) in test [6].

On to `COc1ccc(-c2cc(C(O)C3CCCCN3)c3ccccc3n2)cc1.Cl.Cl` (stereo not drawn), for which the cell number came to 68.2 in test [3] and 24.8 in test [4]. In addition, the H1.0 immunofluorescence intensity in test [5] was 169 (active); in test [6] it was 157 (active).

As to `C1COC(NC(C2CC2)C2CC2)=N1.O=P(O)(O)O` [Rilmenidine phosphate], the cell number worked out at 101 in test [3] and 110 in test [4]. The H1.0 immunofluorescence intensity in test [5] was 88.5 (inactive); in test [6], 103 (inactive).

`COCCOC(=O)C1=C(C)NC(C)=C(C(=O)OCC=Cc2ccccc2)C1c1cccc([N+](=O)[O-])c1` (stereo not drawn) [Cilnidipine]: the cell number in test [3] came to 104; in test [4], 108. For the same compound, the figures for the H1.0 immunofluorescence intensity in test [5] and in test [6] were 90.2 (inactive) and 111 (inactive), respectively.

Regarding `O=C1c2c(O)ccc(O)c2C(=O)c2c(NCCNCCO)ccc(NCCNCCO)c21` [Mitoxantrone], the cell number is 53.2 ± 8.2 in test [3] and 3.71 ± 2.7 in test [4]. Moreover, the figures for the H1.0 immunofluorescence intensity in test [5] and in test [6] were 2090 (active) and 120 (inactive), respectively.

Consider `CC(=O)OCC(=O)C1(O)CCC2C3CCC4=CC(=O)CCC4(C)C3C(O)CC21C` (stereo not drawn) [Hydrocortisone 21-acetate], for which the cell number in test [3] came to 99.8; in test [4], 104. Also, the H1.0 immunofluorescence intensity is 78 (inactive) in test [5] and 109 (inactive) in test [6].

As for `Cc1ccc(-c2n[nH]c3c2C(c2cccc(O)c2)N(c2ccc(C(=O)O)cc2)C3=O)cc1` (stereo not drawn), the cell number in test [3] turned out to be 103; in test [4] it was 92.6. The values for the H1.0 immunofluorescence intensity in test [5] and in test [6] were 95 (inactive) and 116 (inactive), respectively.

For `COC(=O)c1cc(OC)c2c(c1-c1c(CO)cc(OC)c3c1OCO3)OCO2`, the cell number in test [3] worked out at 104; in test [4], 99.8. For the same compound, the figures for the H1.0 immunofluorescence intensity in test [5] and in test [6] were 98.6 (inactive) and 109 (inactive), respectively.

As for `O=C(O)CNC(=O)C(CS)Cc1ccccc1` (racemic) [DL-Thiorphan], the cell number in test [3] was 105; in test [4] it was 95.5. Moreover, the H1.0 immunofluorescence intensity was 93.4 (inactive) in test [5] and 96.1 (inactive) in test [6].

For `Brc1c(Br)c(Br)c2[nH]cnc2c1Br` [4,5,6,7-tetrabromo-1H-benzimidazole], the results for the cell number in test [3] and in test [4] were 69.9 and 71.5, respectively. The H1.0 immunofluorescence intensity in test [5] was 111 (inactive); in test [6] it was 103 (inactive).

With `CC(C[N+](C)(C)C)OC(N)=O` (stereo not drawn) [Carbamyl-beta-methylcholine], the cell number in test [3] came to 105; in test [4] it was 99.5. The values for the H1.0 immunofluorescence intensity in test [5] and in test [6] were 89.1 (inactive) and 108 (inactive), respectively.

As for `CC1CCC2C(C)(CO)C(O)CCC2(C)C12CCC(CO)(CCO)O2` (stereo not drawn) [Lagochiline], the cell number in test [3] was 98.2; in test [4], 99.8. Moreover, the values for the H1.0 immunofluorescence intensity in test [5] and in test [6] were 97 (inactive) and 100 (inactive), respectively.

On to `O=c1cc(N2CCOCC2)oc2c1ccc1ccccc12` [DNA-PK Inhibitor II], for which the cell number in test [3] worked out at 98.1; in test [4], 97.4. The H1.0 immunofluorescence intensity in test [5] is 92.5 (inactive); in test [6], 112 (inactive).

As for `CC1c2cccc(O)c2C(O)=C2C(=O)C3(O)C(O)=C(C(N)=O)C(=O)C(N(C)C)C3C(O)C21` (stereo not drawn) [Doxycycline], the figures for the cell number in test [3] and in test [4] were 101 and 93.9, respectively. Further, the H1.0 immunofluorescence intensity in test [5] is 108 (inactive); in test [6], 115 (inactive).

Take `COc1cc2ncnc(Nc3ccc(OCc4ccccc4)cc3)c2cc1OC` [EGFR/ErbB-2 Inhibitor]: the cell number in test [3] stood at 88.7; in test [4] it was 92.5. In addition, the H1.0 immunofluorescence intensity is 103 (inactive) in test [5] and 121 (inactive) in test [6].

Regarding `CN(C)CCOc1cc(-c2cn[nH]c2)ccc1NC(=O)C1COc2ccccc2O1` (stereo not drawn), the results for the cell number in test [3] and in test [4] were 103 and 95.7, respectively. Moreover, the H1.0 immunofluorescence intensity in test [5] was 87.3 (inactive); in test [6] it was 112 (inactive).

In the case of `COC(=O)c1ccccc1O` [Methyl salicylate], the cell number amounted to 100 in test [3] and 104 in test [4]. Further, the H1.0 immunofluorescence intensity is 92.2 (inactive) in test [5] and 113 (inactive) in test [6].

On to `CC1(C)CC1C(=O)NC(=CCCCCSCC(N)C(=O)O)C(=O)O` (stereo not drawn) [Cilastatin], for which the values for the cell number in test [3] and in test [4] were 100 and 94, respectively. In addition, the H1.0 immunofluorescence intensity in test [5] is 101 (inactive); in test [6], 119 (inactive).
